Structures are written as SMILES. Values without a mark were called inactive. For some of these results: Entries with a potency or affinity are not part of this list. Active and inactive are the calls of the source. Unless noted, the rule behind the calls is not given here.

20 compounds from PubChem BioAssay can be followed below.

Assay [1] in a line: antimalarial activity against Dd2 strain (AID 2302;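 active = growth inhibition above 50% at the single 2 µM test dose, taken to imply half-maximal potency below 2 µM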;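 note: 0% = DMSO untreated growth and 100% = chloroquine plus artemisinin killed control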). The following applies: P. falciparum Dd2 in RBCs, LDH growth readout, 72 h; at 2 µM; hits give high values.
The nature of assay [2]: human hepatoma cell viability loss – ATP luminescence, cytotoxicity control for P. falciparum antimalarial project, primary screen (AID 2303;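 active = inhibition above 50%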;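 note: 0% = DMSO wells and 100% = digitonin-killed cells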). The following applies: HepG2 viability, 24-48 h, at 10 µM, hits give high values.
Assay [3] deals with L-lactate dehydrogenase (Plasmodium falciparum (isolate CDC / Honduras)) (UniProt Q27743). Kind of assay: PfLDH activity inhibition – cell lysate, 3D7 strain, counter-screen for P. falciparum growth inhibition project (AID 2304).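 Note: 0% = vehicle and 100% = reference inhibitor.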 The following applies: P. falciparum 3D7 crude extract, LDH APAD/NBT absorbance; at 2 µM; hits give high values. A general note: A counterscreen serves to expose hits that act by an unwanted route or on another target.
Chain of L-lactate dehydrogenase (Plasmodium falciparum (isolate CDC / Honduras)) (Q27743 whole entry, looked up): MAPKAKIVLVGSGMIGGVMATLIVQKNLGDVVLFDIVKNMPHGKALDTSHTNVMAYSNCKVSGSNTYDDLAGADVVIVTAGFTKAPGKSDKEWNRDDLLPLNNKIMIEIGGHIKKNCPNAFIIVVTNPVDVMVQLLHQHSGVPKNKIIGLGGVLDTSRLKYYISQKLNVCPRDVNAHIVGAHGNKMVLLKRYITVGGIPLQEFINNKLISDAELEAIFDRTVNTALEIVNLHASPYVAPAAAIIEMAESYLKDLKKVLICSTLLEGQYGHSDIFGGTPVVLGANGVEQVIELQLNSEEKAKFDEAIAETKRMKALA

The nature of assay [4]: inhibition of 3D7 malaria parasite growth – strain 3D7 (AID 2306).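 Note: 0% = DMSO wells and 100% = chloroquine plus artemisinin control wells.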 The following applies: P. falciparum 3D7 erythrocytic growth, LDH absorbance, 72 h; at 2 µM; hits give high values.
Assay [5] deals with Calcium-dependent protein kinase 1 (Plasmodium falciparum (isolate 3D7)) (UniProt P62344). As to the kind of experiment: PfCDPK1 kinase inhibitors, biochemical, TCAMS library (AID 1159585; cut-off not given, nearly all actives have IC50 up to about 0.98 µM;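 note: inhibitors leave more ATP so luminescence rises with inhibition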). The following applies: recombinant PfCDPK1, Kinase-Glo ATP depletion luminescence. (In general: Kinase-Glo reads ATP consumption through a luciferase reaction.)
Chain of Calcium-dependent protein kinase 1 (Plasmodium falciparum (isolate 3D7)) (P62344 whole entry, looked up): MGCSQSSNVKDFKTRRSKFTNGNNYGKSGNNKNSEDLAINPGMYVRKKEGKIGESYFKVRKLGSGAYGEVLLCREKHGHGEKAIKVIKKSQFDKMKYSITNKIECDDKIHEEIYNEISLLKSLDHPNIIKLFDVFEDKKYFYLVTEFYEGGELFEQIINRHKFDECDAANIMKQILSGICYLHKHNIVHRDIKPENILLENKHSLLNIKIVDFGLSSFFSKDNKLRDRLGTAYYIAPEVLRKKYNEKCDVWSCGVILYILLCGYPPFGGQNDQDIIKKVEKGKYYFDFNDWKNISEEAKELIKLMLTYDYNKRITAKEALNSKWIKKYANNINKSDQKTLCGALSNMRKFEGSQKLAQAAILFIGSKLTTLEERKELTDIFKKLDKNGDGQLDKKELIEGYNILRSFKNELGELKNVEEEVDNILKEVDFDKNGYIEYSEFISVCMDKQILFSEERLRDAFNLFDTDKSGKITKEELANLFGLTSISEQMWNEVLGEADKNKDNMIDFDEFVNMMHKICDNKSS
Assay [6] has as its target Plasmodium falciparum protein kinase 6 (PK6, PF3D7_1337100) (UniProt Q8IDW1). As to the kind of experiment: PfPK6 kinase inhibitors, biochemical, TCAMS library (AID 1159586). The following applies: recombinant PfPK6, Kinase-Glo ATP depletion luminescence.
Assay [7] concerns the target Protein kinase 7 (PK7), Plasmodium falciparum 3D7 (PF3D7_0213400) (UniProt Q7YTF7). As to the kind of experiment: inhibition of Plasmodium PK7 catalytic activity – biochemical, TCAMS antimalarial set, Kinase-Glo luminescence (AID 1159587). The following applies: recombinant PfPK7, Kinase-Glo ATP depletion luminescence.
Assay [8] addresses Calcium-dependent protein kinase 4 (Plasmodium falciparum (isolate 3D7)) (UniProt Q8IBS5). As to the kind of experiment: PfCDPK4 kinase inhibitors, biochemical, TCAMS library (AID 1159588; cut-off not given, nearly all actives have IC50 up to about 0.91 µM). The following applies: recombinant PfCDPK4, Kinase-Glo ATP depletion luminescence.

Chain of Protein kinase 7 (PK7), Plasmodium falciparum 3D7 (PF3D7_0213400) (Q7YTF7 1-343): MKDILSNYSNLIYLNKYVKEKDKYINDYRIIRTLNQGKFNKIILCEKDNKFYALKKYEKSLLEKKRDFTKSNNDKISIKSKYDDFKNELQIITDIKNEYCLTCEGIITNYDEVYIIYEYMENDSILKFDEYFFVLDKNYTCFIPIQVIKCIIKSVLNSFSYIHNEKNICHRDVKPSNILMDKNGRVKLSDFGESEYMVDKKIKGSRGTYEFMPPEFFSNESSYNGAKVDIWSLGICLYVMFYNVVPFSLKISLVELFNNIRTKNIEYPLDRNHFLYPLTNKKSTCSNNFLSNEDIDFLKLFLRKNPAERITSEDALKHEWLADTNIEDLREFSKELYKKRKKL
Chain of Calcium-dependent protein kinase 4 (Plasmodium falciparum (isolate 3D7)) (Q8IBS5 whole entry, looked up): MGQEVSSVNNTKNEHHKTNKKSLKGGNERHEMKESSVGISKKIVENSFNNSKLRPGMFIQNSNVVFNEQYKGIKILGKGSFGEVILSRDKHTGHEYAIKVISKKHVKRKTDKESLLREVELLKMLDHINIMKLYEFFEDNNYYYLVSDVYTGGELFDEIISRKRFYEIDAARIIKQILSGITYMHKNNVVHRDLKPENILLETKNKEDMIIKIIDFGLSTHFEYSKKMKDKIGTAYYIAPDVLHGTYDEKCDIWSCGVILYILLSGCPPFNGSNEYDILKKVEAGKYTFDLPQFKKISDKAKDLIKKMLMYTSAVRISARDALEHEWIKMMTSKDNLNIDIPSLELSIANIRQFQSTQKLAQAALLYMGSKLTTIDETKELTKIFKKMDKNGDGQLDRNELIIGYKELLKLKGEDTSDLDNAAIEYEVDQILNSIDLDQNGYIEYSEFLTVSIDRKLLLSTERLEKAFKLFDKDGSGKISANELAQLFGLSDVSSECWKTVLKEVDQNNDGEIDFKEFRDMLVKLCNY
Chain of Plasmodium falciparum protein kinase 6 (PK6, PF3D7_1337100) (Q8IDW1 1-305): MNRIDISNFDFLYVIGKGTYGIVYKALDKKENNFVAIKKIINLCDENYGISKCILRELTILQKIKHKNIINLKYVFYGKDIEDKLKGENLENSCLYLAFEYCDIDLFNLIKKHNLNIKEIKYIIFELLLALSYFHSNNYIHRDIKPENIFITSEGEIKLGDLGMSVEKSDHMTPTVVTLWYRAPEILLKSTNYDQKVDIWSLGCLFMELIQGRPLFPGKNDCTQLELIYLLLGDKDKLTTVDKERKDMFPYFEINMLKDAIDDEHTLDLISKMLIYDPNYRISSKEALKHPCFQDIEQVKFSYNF

As to `CC(C)(C)C(C)(C)Cc1ccc(O)c(CN2CCN(c3ccccc3)CC2)c1`, the growth inhibition in assay [1] is 98% (active); in assay [4] it was 99% (active). Also, the inhibition was 6% in assay [2] and 0% in assay [3]. Besides, the result in assay [5], in assay [6], in assay [7] and in assay [8] was inactive.

Regarding `C[C@H](NC(=O)c1c(CN2CCC(N3CCCCC3)CC2)c(-c2ccccc2)nc2cc(O)ccc12)C1CCCCC1`, the growth inhibition in assay [1] was 72% (active); in assay [4] it was 99% (active). For the same compound, the inhibition in assay [2] was 77% (active); in assay [3] it was 0%. Moreover, the outcome in assay [5], in assay [6], in assay [7] and in assay [8] was inactive.

Regarding `COc1ccc2[nH]c3ccccc3c(=O)c2c1`, the growth inhibition in assay [1] is 75% (active); in assay [4] it was 87% (active). Moreover, the inhibition in assay [2] is 0%; in assay [3], 2%. Further, the result in assay [5], in assay [6], in assay [7] and in assay [8] was inactive.

With `CCCC[C@H](NC(=O)OC(C)(C)C)C(=O)Nc1ccc(Cc2ccc(NC(=O)[C@H](CCCC)NC(=O)OC(C)(C)C)cc2)cc1`, the growth inhibition is 71% (active) in assay [1] and 95% (active) in assay [4]. For the same compound, the values for the inhibition in assay [2] and in assay [3] were 5% and 3%, respectively. Besides, the outcome in assay [5], in assay [6], in assay [7] and in assay [8] was inactive.

Turning to `Nc1c(-c2ccc(C(=O)NCCNCc3ccccc3)cc2)cnn1-c1ccc(C(F)(F)F)cc1`, the growth inhibition is 2% in assay [1] and 85% (active) in assay [4]. The figures for the inhibition in assay [2] and in assay [3] were 23% and 1%, respectively. Further, the result in assay [5], in assay [6], in assay [7] and in assay [8] was inactive.

For the compound `O=C(Nc1ccccc1)N(Cc1ccccc1-c1cccc(CNCCc2ccccc2)c1)C1CCN(Cc2ccccc2)CC1`, the growth inhibition in assay [1] is 59% (active); in assay [4], 100% (active). The figures for the inhibition in assay [2] and in assay [3] were 95% (active) and 4%, respectively. The outcome in assay [5], in assay [6], in assay [7] and in assay [8] was inactive.

Regarding `CON(C)C(=O)[C@@H](CCCCNC(=O)OCc1ccccc1)NC(=O)OC(C)(C)C`, the figures for the growth inhibition in assay [1] and in assay [4] were -1% and 98% (active), respectively. The inhibition in assay [2] is 5%; in assay [3] it was -4%. Further, the result in assay [5], in assay [6], in assay [7] and in assay [8] was inactive.

`CN1CCN(c2cc(NC(=O)Nc3ccc(-c4ccncc4)c(Cl)c3)ccc2Br)CC1`: the growth inhibition in assay [1] was 99% (active); in assay [4] it was 101% (active). The inhibition was 23% in assay [2] and 2% in assay [3]. Moreover, the result in assay [5], in assay [6], in assay [7] and in assay [8] was inactive.

Turning to `Nc1nc2ccc(S(=O)(=O)Nc3ccc(C(=O)N[C@@H](CCC(=O)O)C(=O)O)c(F)c3)cc2c(=O)[nH]1`, the results for the growth inhibition in assay [1] and in assay [4] were 16% and 97% (active), respectively. The values for the inhibition in assay [2] and in assay [3] were 37% and 4%, respectively. In addition, the result in assay [5], in assay [6], in assay [7] and in assay [8] was inactive.

On to `COc1ccc2nccc(NN=Cc3ccc([N+](=O)[O-])cc3)c2c1`, for which the growth inhibition in assay [1] was 68% (active); in assay [4] it was 100% (active). Further, the figures for the inhibition in assay [2] and in assay [3] were 9% and -2%, respectively. Besides, the result in assay [5], in assay [6], in assay [7] and in assay [8] was inactive.

As to `CCN(CC)C(=O)c1cnc(-c2ccccc2)nc1Oc1cccc(Cl)c1`, the growth inhibition is 40% in assay [1] and 92% (active) in assay [4]. Further, the inhibition in assay [2] was -7%; in assay [3], -3%. Also, the result in assay [5], in assay [6], in assay [7] and in assay [8] was inactive.

In the case of `c1ccc(C(c2ccccc2)N2CCC(NCc3ccc(OCCCN4CCCCC4)cc3)CC2)cc1`, the growth inhibition in assay [1] is 101% (active); in assay [4], 100% (active). Further, the inhibition in assay [2] is 74% (active); in assay [3], 4%. Besides, the outcome in assay [5], in assay [6], in assay [7] and in assay [8] was inactive.

On to `COc1ccc(C=NNc2cc(C)nc3c(C)cccc23)c2ccccc12`, for which the growth inhibition is 98% (active) in assay [1] and 102% (active) in assay [4]. Further, the results for the inhibition in assay [2] and in assay [3] were 3% and 0%, respectively. Also, the outcome in assay [5], in assay [6], in assay [7] and in assay [8] was inactive.

In the case of `CCCNC(=O)CN1CN(c2ccccc2)C2(CCN(C(=O)c3ccc(C(C)(C)C)cc3)CC2)C1=O`, the growth inhibition was 98% (active) in assay [1] and 99% (active) in assay [4]. The inhibition in assay [2] and in assay [3] was 0% each time. The result in assay [5], in assay [6], in assay [7] and in assay [8] was inactive.

Take `CC[C@H](C)CNC(=O)c1cncc(-c2ccc(CNCCCc3ccccc3)cc2)c1`: the results for the growth inhibition in assay [1] and in assay [4] were 99% (active) and 101% (active), respectively. Also, the inhibition is 19% in assay [2] and -2% in assay [3]. In addition, the outcome in assay [5], in assay [6], in assay [7] and in assay [8] was inactive.

For `Clc1ccc(-c2cc3c(NCc4ccncc4)nccc3s2)cc1`, the growth inhibition in assay [1] was 8%; in assay [4] it was 98% (active). Moreover, the inhibition is 26% in assay [2] and -1% in assay [3]. The result in assay [5], in assay [6], in assay [7] and in assay [8] was inactive.

Consider `COc1cccc(Nc2nc(C)cc(NCc3ccc(-c4c(C)noc4C)cc3)n2)c1`, for which the results for the growth inhibition in assay [1] and in assay [4] were 42% and 98% (active), respectively. The inhibition is 33% in assay [2] and -1% in assay [3]. In addition, the outcome in assay [5], in assay [6], in assay [7] and in assay [8] was inactive.

Regarding `CC1(C)C(N(O)C(=O)Nc2ccc(Cl)c(Cl)c2)N(c2ccc(Cl)c(Cl)c2)C(=O)N1CCc1ccccc1` (stereo not given), the growth inhibition in assay [1] is 93% (active); in assay [4], 91% (active). The inhibition in assay [2] was 10%; in assay [3] it was -1%. For the same compound, the result in assay [5], in assay [6], in assay [7] and in assay [8] was inactive.

In the case of `COc1cc(C2C(Oc3ccccc3)C(=O)N2Cc2ccc(F)cc2)cc(OC)c1OC` (stereo not given), the growth inhibition in assay [1] was 97% (active); in assay [4], 100% (active). Moreover, the inhibition is -2% in assay [2] and 4% in assay [3]. The outcome in assay [5], in assay [6], in assay [7] and in assay [8] was inactive.

With `Cc1cc(NC(=O)NCCN2CCC(NS(=O)(=O)c3cccc(Br)c3)C2)c2ccccc2n1` (stereo not given), the growth inhibition in assay [1] is 58% (active); in assay [4], 99% (active). In addition, the inhibition was 0% in assay [2] and -2% in assay [3]. Moreover, the result in assay [5], in assay [6], in assay [7] and in assay [8] was inactive.

A word on the inhibition: it is the drop in the measured response relative to a control, in per cent.
